Activity calls are given as the source filed them.
What was measured:
[1] = system: Plasmodium falciparum Sir2 (PF13_0152, Sir2A); assay: pfSir2 binders on small-molecule microarrays, primary screen, biochemical, small-molecule microarray, 635 nm fluorescence (AID 1098); settings: small-molecule microarray binding, fluorescence 635 nm; higher = more signal;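 note: score merges spot fluorescence intensity with its signal-to-noise ratio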
[2] = small-molecule microarray binders of probe aDKK1, primary screen, biochemical, biotinylated probe, 635/667 nm fluorescence (AID 1099); settings: higher = more signal;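 note: score merges 667nm spot fluorescence with signal to noise across triplicate slides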
[3] = small-molecule microarray binders of probe aCHRDL2, primary screen, biochemical, biotinylated probe, 635/667 nm fluorescence (AID 1100); settings: higher = more signal
[4] = splicing luciferase reporter signal modulators, primary screen, spliceosome inhibition project, cell-based, HEK293, splice +/- reporter (AID 1101); settings: luminescence, 24 h, higher = more signal, called active from +8 up or from −8 down;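 note: HEK293 cells carrying a splicing-competent luciferase reporter gene; test concentration not given here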
[5] = biological target: Fibroblast growth factor 10 (Homo sapiens) (UniProt O15520); assay: FGF10 binders on small-molecule microarrays, primary screen, biochemical, small-molecule microarray, 635 nm fluorescence (AID 1102); settings: FGF10 binding, fluorescence 635 nm, higher = more signal
Fibroblast growth factor 10 (Homo sapiens), sequence (O15520 whole entry, looked up): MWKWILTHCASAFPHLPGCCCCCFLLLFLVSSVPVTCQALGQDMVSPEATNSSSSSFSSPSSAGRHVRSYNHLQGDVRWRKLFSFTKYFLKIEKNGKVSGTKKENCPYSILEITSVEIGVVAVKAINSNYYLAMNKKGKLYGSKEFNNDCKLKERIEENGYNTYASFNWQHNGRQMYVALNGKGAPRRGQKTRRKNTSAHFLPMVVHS

[6] = system: glycogen synthase kinase-3 (GSK3A per assay name; protocol says GSK3B); assay: GSK3 binders on small-molecule microarrays, primary screen, biochemical, small-molecule microarray, 635 nm fluorescence, GSK3A (AID 1103); settings: small-molecule microarray binding, fluorescence 635 nm; higher = more signal; note: the record names both GSK3A and GSK3B
[7] = biological target: Epidermal growth factor receptor (Homo sapiens) (UniProt P00533); assay: EGFR binders on small-molecule microarrays, primary screen, biochemical, small-molecule microarray, 635 nm fluorescence (AID 1104); settings: EGFR binding, higher = more signal;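 note: score merges 667 nm emission intensity with spot signal to noise over triplicate slides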
Epidermal growth factor receptor (Homo sapiens), sequence (P00533 whole entry, looked up): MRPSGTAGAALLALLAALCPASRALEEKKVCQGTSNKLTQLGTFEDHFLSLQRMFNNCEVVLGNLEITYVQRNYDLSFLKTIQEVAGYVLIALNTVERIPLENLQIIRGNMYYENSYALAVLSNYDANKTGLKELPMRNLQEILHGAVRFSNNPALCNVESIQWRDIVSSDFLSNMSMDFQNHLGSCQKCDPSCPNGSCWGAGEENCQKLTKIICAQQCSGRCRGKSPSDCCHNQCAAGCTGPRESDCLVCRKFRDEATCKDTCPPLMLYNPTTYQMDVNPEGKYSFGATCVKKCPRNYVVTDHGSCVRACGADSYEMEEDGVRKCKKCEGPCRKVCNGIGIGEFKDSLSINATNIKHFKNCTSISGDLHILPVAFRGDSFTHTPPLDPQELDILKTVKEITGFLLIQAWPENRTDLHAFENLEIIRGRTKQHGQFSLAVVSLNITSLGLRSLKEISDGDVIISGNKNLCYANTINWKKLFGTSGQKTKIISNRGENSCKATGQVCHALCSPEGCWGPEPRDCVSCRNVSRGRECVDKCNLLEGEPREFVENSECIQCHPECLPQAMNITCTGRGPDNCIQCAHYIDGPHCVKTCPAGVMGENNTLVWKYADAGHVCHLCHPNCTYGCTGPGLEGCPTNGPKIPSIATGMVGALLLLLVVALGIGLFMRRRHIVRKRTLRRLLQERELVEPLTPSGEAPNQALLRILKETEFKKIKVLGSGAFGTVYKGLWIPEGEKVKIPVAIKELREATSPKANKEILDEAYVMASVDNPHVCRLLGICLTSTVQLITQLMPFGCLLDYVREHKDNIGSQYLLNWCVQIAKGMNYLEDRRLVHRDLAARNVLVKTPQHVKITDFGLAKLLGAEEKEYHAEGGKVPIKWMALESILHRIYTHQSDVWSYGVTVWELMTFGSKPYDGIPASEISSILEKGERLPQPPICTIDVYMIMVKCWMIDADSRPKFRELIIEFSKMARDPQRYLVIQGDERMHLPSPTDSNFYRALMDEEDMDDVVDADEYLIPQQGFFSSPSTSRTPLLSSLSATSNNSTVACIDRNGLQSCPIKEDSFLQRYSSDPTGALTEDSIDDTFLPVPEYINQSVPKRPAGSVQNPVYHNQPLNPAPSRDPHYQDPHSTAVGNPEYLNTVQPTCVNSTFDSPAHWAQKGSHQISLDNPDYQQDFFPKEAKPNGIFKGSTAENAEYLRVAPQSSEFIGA

[8] = biological target: Follistatin-related protein 3 (Homo sapiens) (UniProt O95633); assay: FSTL3 binders on small-molecule microarrays, primary screen, biochemical, small-molecule microarray, 635 nm fluorescence (AID 1105); settings: FSTL3 binding, higher = more signal;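 note: score merges emission near 667 nm and signal to noise per printed spot across three slides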
Follistatin-related protein 3 (Homo sapiens), sequence (O95633 whole entry, looked up): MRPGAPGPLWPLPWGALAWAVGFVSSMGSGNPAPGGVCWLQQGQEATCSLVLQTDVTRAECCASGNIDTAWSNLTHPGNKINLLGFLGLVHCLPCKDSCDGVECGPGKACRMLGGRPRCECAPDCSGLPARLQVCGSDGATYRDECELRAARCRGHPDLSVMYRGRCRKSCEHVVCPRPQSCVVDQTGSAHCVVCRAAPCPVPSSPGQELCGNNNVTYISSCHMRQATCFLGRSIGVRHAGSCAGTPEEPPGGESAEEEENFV

[9] = biological target: Dickkopf-related protein 1 (Homo sapiens) (UniProt O94907); assay: DKK1 binders on small-molecule microarrays, primary screen, biochemical, small-molecule microarray, 635 nm fluorescence scan (AID 1106); settings: DKK1 binding, higher = more signal;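 note: score merges emission near 667 nm with signal to noise over three replicate slides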
Dickkopf-related protein 1 (Homo sapiens), sequence (O94907 whole entry, looked up): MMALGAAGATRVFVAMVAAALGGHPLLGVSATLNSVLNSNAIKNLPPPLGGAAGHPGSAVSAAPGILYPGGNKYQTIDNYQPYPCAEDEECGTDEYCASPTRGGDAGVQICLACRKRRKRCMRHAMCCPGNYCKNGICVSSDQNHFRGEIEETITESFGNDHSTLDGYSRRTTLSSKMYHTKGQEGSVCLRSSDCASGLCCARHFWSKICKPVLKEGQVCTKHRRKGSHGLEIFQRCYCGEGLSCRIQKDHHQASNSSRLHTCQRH

[10] = system: Inhibin beta A chain (activin A); assay: INHBA (activin A) binders on microarrays, primary screen, biochemical, small-molecule microarray, 635 nm fluorescence scan (AID 1107); settings: small-molecule microarray binding, higher = more signal;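 note: mouse activin A protein probed at 4.33 µg/mL on printed slides; score merges bound-protein fluorescence near 667 nm with spot signal-to-noise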
[11] = system: Human papillomavirus type 1a protein E7 (residues 44-93); assay: HPV1a E7 fragment binders on microarrays, primary screen, biochemical, small-molecule microarray, residues 44-93, 635 nm fluorescence (AID 1108); settings: small-molecule microarray binding, fluorescence 635 nm; higher = more signal;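 note: E7 fragment applied at 1 µg/mL in TBST for 1 h at 4 C; score combines spot fluorescence with its signal to noise ratio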
[12] = modulators of HCV replicon luciferase signal, primary screen, HCV replication inhibitor project, Huh7 cells, luciferase reporter (AID 1109); settings: 48 h, higher = more signal;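 note: huh7 hepatoma cells harbouring a luciferase neomycin HCV replicon reporter; luciferase luminescence as measure of HCV replicon replication; test concentration not given here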
[13] = biological target: Left-right determination factor 2 (Homo sapiens) (UniProt O00292); assay: LEFTY2 binders on small-molecule microarrays, primary screen, biochemical, small-molecule microarray, 635 nm fluorescence scan (AID 1110); settings: LEFTY2 binding, higher = more signal
Left-right determination factor 2 (Homo sapiens), sequence (O00292 whole entry, looked up): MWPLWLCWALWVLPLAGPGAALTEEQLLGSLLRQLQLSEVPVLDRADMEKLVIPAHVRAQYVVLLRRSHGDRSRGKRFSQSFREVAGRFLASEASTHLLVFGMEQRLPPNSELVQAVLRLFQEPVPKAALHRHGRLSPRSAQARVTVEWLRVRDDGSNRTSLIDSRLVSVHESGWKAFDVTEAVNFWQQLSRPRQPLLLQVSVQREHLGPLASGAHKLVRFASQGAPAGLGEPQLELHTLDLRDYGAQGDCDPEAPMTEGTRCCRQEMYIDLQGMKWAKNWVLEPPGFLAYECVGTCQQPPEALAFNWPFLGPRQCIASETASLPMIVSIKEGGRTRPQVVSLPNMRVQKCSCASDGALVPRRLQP

[14] = biological target: Calmodulin-1 (Homo sapiens) (UniProt P0DP23); assay: CALM1 binders on microarrays, EGTA buffer, profiling panel, biochemical, small-molecule microarray, Cy5-labelled CALM1 (AID 1111); settings: Cy5-CALM1 binding fluorescence, higher = more signal;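 note: labelled calmodulin applied in Tris saline Tween buffer holding calcium plus EGTA and DTT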
[15] = biological target: Calmodulin-1 (Homo sapiens) (UniProt P0DP23); assay: calcium-bound CALM1 binders on microarrays, profiling panel, artefact control for SMM control-protein annotation, biochemical, small-molecule microarray, Cy5-labelled CALM1, plus calcium (AID 1112); settings: Cy5-CALM1 binding fluorescence, higher = more signal;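 note: score merges spot fluorescence with signal to noise from triplicate slides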
[16] = small-molecule microarray binders of probe aWnt5a, primary screen, biochemical, biotinylated probe, 635/667 nm fluorescence (AID 1113); settings: higher = more signal;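 note: score merges 667 nm fluorescence intensity with signal-to-noise per printed feature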
[17] = small-molecule microarray binders of probe aShh, primary screen, biochemical, biotinylated probe, 635/667 nm fluorescence (AID 1114); settings: higher = more signal;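 note: probe is biotin-labelled aShh protein from a stem cell growth factor screen; measures binding of labelled protein to compounds printed on the slide; score merges feature fluorescence at 667 nm with signal-to-noise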
[18] = small-molecule microarray binders of probe aNog, primary screen, biochemical, biotinylated probe, 635/667 nm fluorescence (AID 1115); settings: higher = more signal;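 note: probe is biotinylated aNog protein used at 0.15 µg/mL for 1 h at 4 C; z-score combines 667 nm fluorescence of each spot with its signal to noise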
[19] = biological target: Torsin-1A-interacting protein 1 (Homo sapiens) (UniProt Q5JTV8); assay: LAP1 binders from COS7 cell lysate, primary screen, small-molecule microarray, 635/667 nm fluorescence (AID 1116); settings: COS7-hLAP1 lysate binding, 635 nm fluorescence, higher = more signal
Torsin-1A-interacting protein 1 (Homo sapiens), sequence (Q5JTV8 whole entry, looked up): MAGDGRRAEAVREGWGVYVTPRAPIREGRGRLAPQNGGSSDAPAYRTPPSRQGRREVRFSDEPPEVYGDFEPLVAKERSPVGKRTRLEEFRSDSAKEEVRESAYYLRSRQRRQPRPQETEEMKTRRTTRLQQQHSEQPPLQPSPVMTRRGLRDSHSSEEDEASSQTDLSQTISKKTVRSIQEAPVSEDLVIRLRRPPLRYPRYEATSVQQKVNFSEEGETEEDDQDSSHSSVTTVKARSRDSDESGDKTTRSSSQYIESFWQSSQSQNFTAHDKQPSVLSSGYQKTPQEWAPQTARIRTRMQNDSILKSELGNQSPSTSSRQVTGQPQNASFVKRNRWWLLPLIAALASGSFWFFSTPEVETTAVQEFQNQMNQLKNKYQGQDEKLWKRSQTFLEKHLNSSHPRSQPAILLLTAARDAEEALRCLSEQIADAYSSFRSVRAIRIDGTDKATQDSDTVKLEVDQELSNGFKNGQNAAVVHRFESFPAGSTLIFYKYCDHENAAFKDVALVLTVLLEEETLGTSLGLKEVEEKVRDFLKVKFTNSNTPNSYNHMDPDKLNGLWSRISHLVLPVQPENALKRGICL

[20] = biological target: Alpha-bungarotoxin (Bungarus multicinctus) (UniProt P60615); assay: alpha-bungarotoxin binders on microarray, profiling panel, artefact control for SMM control protein annotation, biochemical, small-molecule microarray, Alexa647 label, 635/667 nm fluorescence (AID 1117); settings: alpha-BTX-A647 binding fluorescence, higher = more signal
Alpha-bungarotoxin (Bungarus multicinctus), sequence (P60615 whole entry, looked up): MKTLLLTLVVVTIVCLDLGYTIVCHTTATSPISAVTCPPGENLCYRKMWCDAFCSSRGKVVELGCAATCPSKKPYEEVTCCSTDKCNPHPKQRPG

Row | Compound | composite z-score [1] | composite z-score [2] | composite z-score [3] | z-score [4] | composite z-score [5] | composite z-score [6] | composite z-score [7] | composite z-score [8] | composite z-score [9] | composite z-score [10] | composite z-score [11] | z-score [12] | composite z-score [13] | composite z-score [14] | composite z-score [15] | composite z-score [16] | composite z-score [17] | composite z-score [18] | composite z-score [19] | composite z-score [20]
1 | CO[C@@H]1COC(=O)CC=C[C@@H](C)[C@@H]2C=C[C@H](O)[C@@H](COC(=O)[C@H](C)NC(=O)CC=C[C@H]1C)O2 | 1.46 | -0.308 | -1.09 | -1.09 (inactive) | 0.441 | 0.674 | 1.04 | 1.03 | 1.28 | 0.578 | -1.68 | -2.12 | 0.433 | -1.52 | -1.99 | -0.103 | -0.0035 | -0.466 | -0.0424 | 0.304
2 | COc1ccc(O[C@H]2C=C[C@@H](c3ccccc3)O[C@@H]2COC(=O)CCC(C)=NO[C@H](C)c2cn([C@@H]3COC[C@H]3O)nn2)cc1 | 0.716 | -0.226 | -0.791 | -1.25 (inactive) | 0.39 | 0.387 | 0.562 | 0.706 | 0.583 | -0.298 | 0.765 | -2.82 | 0.51 | -0.121 | -0.686 | -0.119 | 0.0062 | -0.185 | 0.68 | 1.19
3 | COc1cccc([C@@H]2Oc3ccc(Br)cc3C(=O)[C@H]2O)c1 | 0.237 | -0.257 | -0.423 | -1.7 (inactive) | 1.19 | 0.101 | 0.312 | 0.892 | 0.221 | 0.287 | 0.0288 | 3.55 | 0.171 | 0.042 | -0.246 | -0.124 | -0.243 | -0.257 | 0.43 | 0.599
4 | C[C@@H]1CCC2C(=O)N(Cc3ccccc3)C[C@@H](O)CN2[C@H]1c1ccc(Br)cc1 (stereo not given in full) | 0.892 | -0.276 | -0.441 | -1.89 (inactive) | 0.91 | 0.104 | -0.0897 | 0.078 | 0.228 | 0.203 | 0.671 | 0.344 | 0.149 | 0.102 | -0.28 | -0.169 | -0.138 | -0.0675 | 0.199 | 0.0711
5 | CCOC(=O)[C@H](Cc1ccccc1)NC(=O)CCC1CC(OC(=O)NCc2ccc3c(c2)OCO3)CC2(CCCC(COC(=O)NCc3cccc(C(F)(F)F)c3)O2)O1 (stereo not given in full) | 0.239 | 0.113 | -0.338 | -1.18 (inactive) | 0.984 | 0.584 | 0.314 | 1 | 0.495 | 0.321 | 0.547 | -1.21 | 0.48 | 0.214 | -0.286 | -0.0792 | 0.108 | 0.205 | 0.251 | 0.0294
6 | COCCCNC(=O)[C@@]1(CCS(=O)(=O)c2ccccc2)N=C(c2ccc(OCCCO)cc2)O[C@H]1c1ccccc1 | 1.69 | 1.45 | 1.16 | 0.409 (inactive) | 1.12 | 1.29 | -0.11 | -0.21 | 0.026 | 0.0123 | 0.432 | -1.2 | -0.133 | 0.361 | 0.4 | 0.525 | 0.179 | 2.11 | 2.95 | 2.44
